PubChem BioAssay (NCATS)
For some of these results: Potency and affinity values are given separately. Activity calls are given as the source filed them. Where a call stands in place of a potency, no number is given. Calls come from the whole dose curve.

settings: Ebola virus entry assay, blue channel fluorescence

Q: With `CC[C@@H](CO)NC(=O)[C@@H]1C=C2c3cccc4c3c(cn4C)C[C@H]2N(C)C1` as the compound, how does the outcome read?
A: inactive

Q: Which outcome does the source give for `NC(=O)c1cn(Cc2c(F)cccc2F)nn1` here?
A: inactive

Q: Which outcome does the source give for `CC(C)NCC(O)COc1cccc2[nH]ccc12` (stereo not given) here?
A: inactive

Q: Which AC50 does the source give for `CNCCC(Oc1ccc(C(F)(F)F)cc1)c1ccccc1` (stereo not given) here?
A: 14.1 µM (active)

Q: For `Cc1ccccc1C(=O)Nc1ccc(C(=O)N2CCCC(O)c3cc(Cl)ccc32)c(C)c1` (stereo not given), which outcome is on record?
A: inactive

Q: With `CC1=NS(=O)(=O)c2cc(Cl)ccc2N1` as the compound, how does the outcome read?
A: inactive

Q: With `COc1ccccc1OCCNCC(O)COc1cccc2[nH]c3ccccc3c12` (stereo not given) as the compound, how does the AC50 read?
A: 11.2 µM (active)

Q: Which outcome does the source give for `COc1ccc(OC)c(C(O)CNC(=O)CN)c1` (stereo not given) here?
A: inactive

Q: Which outcome does the source give for `Cc1[nH]cnc1CN1CCc2c(c3ccccc3n2C)C1=O` here?
A: inactive

Q: Which outcome does the source give for `O=C1C(=O)c2ccccc2C(O)=C1C1CCC(c2ccc(Cl)cc2)CC1` (stereo not given) here?
A: inactive

Q: Which outcome does the source give for `O=c1[nH]cc(F)c(=O)[nH]1` here?
A: inactive

Q: For `CCOC(=O)[C@H](CCc1ccccc1)N[C@@H](C)C(=O)N1[C@H](C(=O)O)C[C@@H]2CCC[C@@H]21`, which outcome is on record?
A: inactive

settings: Ebola virus entry assay, green fluorescence channel

Q: For `O=c1[nH]cnc2c1ncn2[C@H]1CC[C@@H](CO)O1`, which outcome is on record?
A: inactive

Q: Which outcome does the source give for `CCN(CC)C(=S)SSC(=S)N(CC)CC` here?
A: inactive

Q: With `CC(C)OC(=O)C(C)(C)Oc1ccc(C(=O)c2ccc(Cl)cc2)cc1` as the compound, how does the outcome read?
A: inactive

Q: For `COC(=O)C1=C(C)NC(C)=C(C(=O)OC(C)C)C1c1cccc2nonc12` (stereo not given), which outcome is on record?
A: inactive

Q: For `CC1(C)NC(=O)N(c2ccc([N+](=O)[O-])c(C(F)(F)F)c2)C1=O`, which outcome is on record?
A: inactive

Q: For `CCCCc1nc(Cl)c(CO)n1Cc1ccc(-c2ccccc2-c2nn[nH]n2)cc1`, which outcome is on record?
A: inactive

Q: For `O=C1CCC(N2C(=O)c3ccccc3C2=O)C(=O)N1` (stereo not given), which outcome is on record?
A: inactive

Q: For `Cc1ncc([N+](=O)[O-])n1CCO`, which outcome is on record?
A: inactive

Q: For `CC1=C(C(=O)O)N2C(=O)[C@@H](NC(=O)[C@H](N)c3ccc(O)cc3)[C@H]2SC1`, which outcome is on record?
A: inactive

Q: For `Cc1ccc(S(=O)(=O)NC(=O)NN2CCCCCC2)cc1`, which outcome is on record?
A: inactive

Q: Which outcome does the source give for `CC(C)c1nc(CN(C)C(=O)N[C@H](C(=O)N[C@@H](Cc2ccccc2)C[C@H](O)[C@H](Cc2ccccc2)NC(=O)OCc2cncs2)C(C)C)cs1` here?
A: inactive

Q: With `CC1=NS(=O)(=O)c2cc(Cl)ccc2N1` as the compound, how does the outcome read?
A: inactive

Q: Which outcome does the source give for `Cn1cc[nH]c1=S` here?
A: inactive

Q: For `CCOC(=O)[C@H](CCc1ccccc1)N[C@@H](C)C(=O)N1Cc2ccccc2C[C@H]1C(=O)O`, which outcome is on record?
A: inactive

Q: Which outcome does the source give for `O=C(CCCN1CCC(O)(c2ccc(Cl)cc2)CC1)c1ccc(F)cc1` here?
A: inactive

Q: Which outcome does the source give for `CCCCc1oc2ccccc2c1C(=O)c1cc(I)c(OCCN(CC)CC)c(I)c1` here?
A: inactive

Q: For `O=C1C(=O)c2ccccc2C(O)=C1C1CCC(c2ccc(Cl)cc2)CC1` (stereo not given), which outcome is on record?
A: inactive

Q: With `N=c1nc(N2CCCCC2)cc(N)n1O` as the compound, how does the outcome read?
A: inactive

Q: For `O=c1[nH]cc(F)c(=O)[nH]1`, which outcome is on record?
A: inactive

Q: With `CN[C@H]1CC[C@@H](c2ccc(Cl)c(Cl)c2)c2ccccc21` as the compound, how does the outcome read?
A: inactive

Q: Which outcome does the source give for `CCC[C@H](N[C@@H](C)C(=O)N1[C@H](C(=O)O)C[C@@H]2CCCC[C@@H]21)C(=O)OCC` here?
A: inactive

settings: Ebola virus entry assay, ratio channel readout

Q: Which outcome does the source give for `CCN(CC)C(=S)SSC(=S)N(CC)CC` here?
A: inactive

Q: With `CC[C@@H](CO)NC(=O)[C@@H]1C=C2c3cccc4c3c(cn4C)C[C@H]2N(C)C1` as the compound, how does the outcome read?
A: inactive

Q: Which outcome does the source give for `CC(C)OC(=O)C(C)(C)Oc1ccc(C(=O)c2ccc(Cl)cc2)cc1` here?
A: inactive

Q: With `COC(=O)C1=C(C)NC(C)=C(C(=O)OC(C)C)C1c1cccc2nonc12` (stereo not given) as the compound, how does the outcome read?
A: inactive

Q: For `NC(=O)c1cn(Cc2c(F)cccc2F)nn1`, which outcome is on record?
A: inactive

Q: Which outcome does the source give for `CC(C)NCC(O)COc1cccc2[nH]ccc12` (stereo not given) here?
A: inactive

Q: With `CNCCC(Oc1ccc(C(F)(F)F)cc1)c1ccccc1` (stereo not given) as the compound, how does the outcome read?
A: inactive

Q: With `CC1(C)NC(=O)N(c2ccc([N+](=O)[O-])c(C(F)(F)F)c2)C1=O` as the compound, how does the outcome read?
A: inactive

Q: Which outcome does the source give for `CCCCc1nc(Cl)c(CO)n1Cc1ccc(-c2ccccc2-c2nn[nH]n2)cc1` here?
A: inactive

Q: With `Cc1ccccc1C(=O)Nc1ccc(C(=O)N2CCCC(O)c3cc(Cl)ccc32)c(C)c1` (stereo not given) as the compound, how does the outcome read?
A: inactive

Q: With `O=C1CCC(N2C(=O)c3ccccc3C2=O)C(=O)N1` (stereo not given) as the compound, how does the outcome read?
A: inactive

Q: For `Cc1ncc([N+](=O)[O-])n1CCO`, which outcome is on record?
A: inactive

Q: For `CC1=C(C(=O)O)N2C(=O)[C@@H](NC(=O)[C@H](N)c3ccc(O)cc3)[C@H]2SC1`, which outcome is on record?
A: inactive

Q: For `Cc1ccc(S(=O)(=O)NC(=O)NN2CCCCCC2)cc1`, which outcome is on record?
A: inactive

Q: For `CC(C)c1nc(CN(C)C(=O)N[C@H](C(=O)N[C@@H](Cc2ccccc2)C[C@H](O)[C@H](Cc2ccccc2)NC(=O)OCc2cncs2)C(C)C)cs1`, which outcome is on record?
A: inactive

Q: Which outcome does the source give for `COc1ccccc1OCCNCC(O)COc1cccc2[nH]c3ccccc3c12` (stereo not given) here?
A: inactive

Q: For `CCOC(=O)[C@H](CCc1ccccc1)N[C@@H](C)C(=O)N1Cc2ccccc2C[C@H]1C(=O)O`, which outcome is on record?
A: inactive

Q: For `COc1ccc(OC)c(C(O)CNC(=O)CN)c1` (stereo not given), which outcome is on record?
A: inactive

Q: Which outcome does the source give for `O=C(CCCN1CCC(O)(c2ccc(Cl)cc2)CC1)c1ccc(F)cc1` here?
A: inactive

Q: Which outcome does the source give for `Cc1[nH]cnc1CN1CCc2c(c3ccccc3n2C)C1=O` here?
A: inactive

Q: For `N=c1nc(N2CCCCC2)cc(N)n1O`, which outcome is on record?
A: inactive

Q: Which outcome does the source give for `CCOC(=O)[C@H](CCc1ccccc1)N[C@@H](C)C(=O)N1[C@H](C(=O)O)C[C@@H]2CCC[C@@H]21` here?
A: inactive
